Screening results (PubChem BioAssay)
An excerpt weighted towards active compounds, which were near 4.3% of everything screened.
DRD3 agonist – activates the human D3 dopamine receptor. 0.58% of 410,000 active. max activation, %. D3R DiscoveRx beta-arrestin cells, luminescence, 90 min; in the data active = max activation above about 30%; note: 0% is about no effect
Target sequence (P35462 whole entry, looked up): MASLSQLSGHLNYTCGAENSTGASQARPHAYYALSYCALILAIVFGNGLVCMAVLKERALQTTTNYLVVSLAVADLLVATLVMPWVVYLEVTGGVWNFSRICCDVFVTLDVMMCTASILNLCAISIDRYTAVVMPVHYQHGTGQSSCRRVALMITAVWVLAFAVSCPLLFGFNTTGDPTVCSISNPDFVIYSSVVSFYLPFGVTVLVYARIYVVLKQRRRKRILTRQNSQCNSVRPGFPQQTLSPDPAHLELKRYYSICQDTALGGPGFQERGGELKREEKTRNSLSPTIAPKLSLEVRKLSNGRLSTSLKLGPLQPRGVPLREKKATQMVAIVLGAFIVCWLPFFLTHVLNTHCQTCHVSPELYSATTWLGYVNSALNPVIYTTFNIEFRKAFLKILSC
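Agonist mode: compounds and dopamine controls were applied to plated cells for 90 min at 37 degrees C after an overnight attachment at 1500 cells/well. Luminescent read-out followed 30 - 60 minutes at room temperature with DiscoveRx detection reagent.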
D3 antag – D3 dopamine receptor (human) antagonism; 2.5% of 360,000 active; max response, negative = inhibition, %; D3R cells, DiscoveRx beta-arrestin luminescence, antagonist mode; active compounds read low; AID 652054; P35462; in the data active = max response below about -50%; inconclusive = no clear call, values can overlap the other calls; note: % is set by controls: 0 for no effect and ±100 for the full control effect
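Cells expressing the human receptor were seeded at 1500 cells/well, incubated overnight at 37 degrees C in 5% CO2, then exposed to library compounds with dopamine controls for 90 minutes at 37 degrees C before luminescent detection.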
GLP1R ag – agonists of human GLP-1 receptor. HEK293 GLP-1R CRE-luciferase, luminescence, 4-6 h; cells express a hypersensitive GLP-1R form. Potency, µM (doses to about 45.6 µM), inactives show top-dose activation, hits mostly activators. 0.007% of 380,000 active. AID 624172; note: potency is the fitted concentration of half-maximal effect; % of control where 0% means no effect
GLP-1R inv ag – acts as inverse agonist at human GLP-1 receptor; HEK293 GLP-1R CRE-luciferase, luminescence, 24 h; GLP-1R form is constitutively active; Potency, µM (top dose mostly 38.3 µM), for the others: at the highest dose activity change, negative = inhibition, actives largely listed as inhibitors; 1.6% of 410,000 active; note: potency is the fitted concentration of half-maximal effect; % is set by controls: 0 for no effect and ±100 for the full control effect; nearly all actives have a fitted effect of over 55% in size
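Assay principle: reduced luminescence from a cAMP-responsive reporter in HEK293 cells co-expressing a constitutively active GLP-1R. Conditions: 24 hr compound incubation, 37 deg C, 5% CO2.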
Starred values were filed as active, the others as inactive; ? = inconclusive; . = not tested or not shown; [ ] = dose if it differs, or a comment. Unless noted, calls come from the whole dose curve; as a rule, active = well fitted curve in the direction sought with a large enough effect; inconclusive = small, poorly fitted or top-dose-only effect, or another doubt; inactive = no such curve, though single readings can be large; an effect the other way counts as inactive or inconclusive.

SMILES	DRD3 agonist	D3 antag	GLP1R ag	GLP-1R inv ag
Cn1c(O)c(C=NC2CCN(Cc3ccccc3)CC2)c(=O)[nH]c1=O	-35	-29	0%	-17%
COc1ccc(C2NCc3ccccc3-n3cccc32)cc1 (stereo not drawn)	-8	4	-3%	?
O=C(c1ccc(CNS(=O)(=O)c2ccc(Br)cc2)cc1)N1CCC2(CC1)OCCO2	3	0	6%	?
CCO/N=C(\CC)C1=C(O)CC(c2c(C)cc(C)cc2C)CC1=O (stereo not drawn)	8	.	.	.
O=C(C[C@@H]1NCCC[C@H]1O)Cn1cnc2cc(Br)c(Cl)cc2c1=O	-8	.	.	.
O=C(c1ccc2c(c1)OCO2)C1CCCN(CC2CCCCC2)C1 (stereo not drawn)	-26	-83*	3%	13%
Cc1ccsc1C(=O)C1CCCN(Cc2ccc(-n3cccn3)cc2)C1 (stereo not drawn)	-14	-63*	6%	10µM*
COc1cccc(N2CCN(Cc3ccc(Cl)cc3)CC2)c1	-39	-94*	-1%	0%
COc1ccc(-n2c(/C=C/c3ccc(O)cc3)nc3ccccc3c2=O)cc1	10	37	9%	10µM*
COOCC1(C(=O)OC)C[C@H](c2ccc(OC)cc2)N(Cc2ccccc2OC)[C@@H]1c1ccccc1C (stereo partly drawn)	1	6	.	?
O=C(CNS(=O)(=O)c1ccc(Br)s1)N1CCC2(CC1)OCCO2	9	-55*	7%	7%
COC(=O)C1=C(c2ccc(OCc3ccccc3)cc2)C[C@@H]2CC[C@H]1N2C(=O)NC1CCN(Cc2ccccc2)CC1	-33	-94*	7%	7.9µM*
c1ccc2c(N3CCNCC3)nsc2c1	-11	-70*	-6%	?
COc1ccc(CCNC(=O)c2c(N)n(CCN3CCOCC3)c3nc4ccccc4nc23)cc1OC	16	35	0%	10µM*
COc1ccc2nc(-c3ccc(CN4CCC(n5c(=O)[nH]c6ccccc65)CC4)cc3)c(-c3ccccc3)nc2c1	-14	-53*	-5%	?
CC(C)N1CCOC(c2ccc(O)c(O)c2)C1 (stereo not drawn)	95*	19	14%	41%
COc1cccc(N2CCN(Cc3cccc(Cl)c3)CC2)c1	-59	-74*	-5%	-20%
Cc1cccc(Cn2c(SCc3ccc(C(=O)NC4CCCCC4)cc3)nc3cccnc32)c1	5	.	.	?
O=C(Nc1nnc(SCc2ccccc2Cl)s1)C1COc2ccccc2O1 (stereo not drawn)	-1	-59*	-12%	?
COc1ccccc1OCC(=O)N1CCN(Cc2ccc3c(c2)OCO3)CC1	-2	-2	1%	-5%[7.66 µM]
NC(N)=Nc1ccc2[nH]c3c(c2c1)C[C@@]1(O)[C@H]2Cc4ccc(O)c5c4[C@@]1(CCN2CC1CC1)[C@H]3O5	-46	-61*	-4%	-12%
CC(C)COC(=O)c1ccccc1C(=O)OCC(C)C	-5	-5	-3%	?
O=[N+]([O-])c1cccc(CCl)c1	-97	-117*	9%	10%
O=C(OC1CCN(CCCl)CC1)C(c1ccccc1)c1ccccc1	-96	-95*	23%	-9%
CSc1ncc(CN2CCCC(C(=O)c3sccc3C)C2)cn1 (stereo not drawn)	-19	-25	13%	-26%
SMILES	DRD3 agonist	D3 antag	GLP1R ag	GLP-1R inv ag
CCOc1c(Cl)cc(CNCCc2c[nH]c3ccccc23)cc1OC	-4	-1	9%	?
Cc1ccsc1C(=O)C1CCCN(Cc2cccc(-n3cccn3)c2)C1 (stereo not drawn)	-33	-80*	21%	7.9µM*
Cc1cccc(-n2c(-c3cccs3)nc3ccccc3c2=O)c1	2	13	23%	?
C/C=C1\CN2[C@H]3C[C@@]45c6ccccc6N(C)[C@H]4[C@@H]2CC1C3[C@H]5O (stereo partly drawn)	-56	-63*	7%	-13%
O=c1[nH]c2ccccc2n1C1CCN(Cc2ccc(-c3nc4ccccc4nc3-c3ccccc3)cc2)CC1	-16	-92*	-2%	?
CC1(C)CC/C(=C\c2ccc(Cl)cc2)C1(O)Cn1cncn1 (stereo not drawn)	.	.	5%[96 µM]	.
Cc1cc(OC(=O)N(C)C)nc(SCc2c(Cl)cccc2Cl)n1	4	-11	6%	10µM*
COc1ccc(-c2nn(-c3ccccc3)cc2C(=O)N2c3ccc(C)cc3C3CN(C)CCC32)cc1 (stereo not drawn)	9	1	9%	14µM*
COc1ccc2[nH]cc(CCNCc3cccnc3)c2c1	-15	4	1%	-3%
